Screening data as filed in PubChem BioAssay.
In the library only some 11% were active in any assay of this set; here they are far more common.
NPR1 antag = antagonists of human natriuretic peptide receptor Npr1. P16066. HEK293 hNpr1 GloSensor cGMP, ANP-stimulated luminescence. Potency, µM (series often up to 46.3 µM), for inactives: top-dose activity change, negative = inhibition, hits mostly inhibitors. 1.6% of 76,000 active. AID 1347048; calls by dose curve; also: % is scaled to controls: 0 for no effect and ±100 for the full control effect; nearly all actives have a fitted effect of over 60% in size
Target sequence (P16066 whole entry, looked up): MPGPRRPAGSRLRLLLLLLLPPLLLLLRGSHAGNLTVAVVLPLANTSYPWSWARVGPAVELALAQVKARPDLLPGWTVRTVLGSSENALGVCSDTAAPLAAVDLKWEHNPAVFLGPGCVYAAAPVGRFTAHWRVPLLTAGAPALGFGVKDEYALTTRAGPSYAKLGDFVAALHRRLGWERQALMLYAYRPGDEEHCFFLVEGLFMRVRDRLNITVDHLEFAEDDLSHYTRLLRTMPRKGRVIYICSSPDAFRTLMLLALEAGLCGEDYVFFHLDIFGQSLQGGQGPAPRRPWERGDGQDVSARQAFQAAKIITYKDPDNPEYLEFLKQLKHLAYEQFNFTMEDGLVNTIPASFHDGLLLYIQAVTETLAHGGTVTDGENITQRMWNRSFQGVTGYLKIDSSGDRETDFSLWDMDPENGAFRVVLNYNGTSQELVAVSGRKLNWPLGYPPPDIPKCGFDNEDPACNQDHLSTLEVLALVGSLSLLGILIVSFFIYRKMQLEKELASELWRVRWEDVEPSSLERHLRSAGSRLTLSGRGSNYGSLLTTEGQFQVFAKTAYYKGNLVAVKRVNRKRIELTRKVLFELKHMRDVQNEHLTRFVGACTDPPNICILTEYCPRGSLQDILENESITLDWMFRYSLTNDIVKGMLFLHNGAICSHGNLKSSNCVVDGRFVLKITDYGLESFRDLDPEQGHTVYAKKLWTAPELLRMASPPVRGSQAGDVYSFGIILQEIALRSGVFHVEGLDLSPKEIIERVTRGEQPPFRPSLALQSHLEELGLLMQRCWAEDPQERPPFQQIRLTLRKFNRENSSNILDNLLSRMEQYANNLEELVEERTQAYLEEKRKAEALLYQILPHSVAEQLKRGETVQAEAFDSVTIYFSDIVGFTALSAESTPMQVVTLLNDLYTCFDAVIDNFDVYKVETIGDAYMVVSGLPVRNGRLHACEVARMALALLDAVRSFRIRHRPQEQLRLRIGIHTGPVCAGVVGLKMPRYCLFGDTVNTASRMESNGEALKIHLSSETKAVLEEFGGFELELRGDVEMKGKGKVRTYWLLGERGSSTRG
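Compound pre-incubated 30 min at room temperature on GloSensor-loaded HEK293 cells stably carrying hNpr1 and the pGS-40F cGMP biosensor. Stimulation uses hNppA at 0.1 nM final; luminescence is taken at baseline and 20 min post-agonist.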
FLuc inh-1 = Photinus pyralis luciferase inhibition | P08659 | purified P. pyralis luciferase, luminescence, biochemical | Potency, µM (doses to about 115 µM), actives largely listed as inhibitors | 2.5% of 76,000 active | AID 1347043; also: % is scaled to controls: 0 for no effect and ±100 for the full control effect; nearly all actives have a fitted effect of over 65% in size
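Luminescence read by CCD imaging after purified firefly luciferase (10nM final) was added to substrate buffer holding 10uM D-luciferin and 10uM ATP, pH 7.5, pre-dosed with compound.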
3T3 cytotox = NIH 3T3 cell cytotoxicity; 4.3% of 94,000 active; NIH 3T3 viability, CellTiter-Glo ATP luminescence, 48-72 h; Potency, µM (doses to about 96.7 µM), for the others: at the top dose activity change, negative = cytotoxicity, hits mostly inhibitors; AID 1345082; also: % is scaled to controls: 0 for no effect and ±100 for the full control effect; nearly all actives have a fitted effect of over 55% in size
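Cells were seeded at 400 per well, treated with pin-transferred compound, and kept 48 or 72 hr at 37 °C before CellTiter-Glo addition and luminescence imaging of cellular ATP.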
HEK cytotox = kills HEK 293 cells; HEK 293 viability, ATP luminescence (CellTiter-Glo), 48-72 h; Potency, µM (series often up to 115 µM), for inactives: at the highest dose activity change, negative = cytotoxicity, usual class: inhibitors; 6.6% of 94,000 active; also: % is scaled to controls: 0 for no effect and ±100 for the full control effect; nearly all actives have a fitted effect of over 60% in size
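HEK 293 cells at 250 cells/well were exposed to compounds by pintool transfer for 48 or 72 hr at 37 degree Celsius, 5% CO2. Viability was read as ATP-coupled luminescence with CellTiter-Glo after 10 min at room temperature.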
FLuc SDR -ATP = stabilizes firefly luciferase without ATP; shares compounds with FLuc inh-1; Purified FLuc-C-HiBiT, Nano-Glo HiBiT luminescence, no ATP; Potency, µM (highest dose often 32.7 µM), for the others: top-dose activation (signal gain), hits mostly activators; 7.8% of 1,300 active; AID 1963318; also: nearly all actives have a fitted effect of over 55% in size
FLuc SDR ATP = firefly luciferase binding stabilization, ATP added; purified FLuc-C-HiBiT + ATP, HiBiT complementation luminescence; 8.7% of 1,300 active; shares compounds with FLuc inh-1; Potency, µM (series often up to 32.7 µM), for inactives: at the top dose activation (gain of signal), actives largely listed as activators;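 also: signal reports ligand binding via conformational change of the enzyme rather than luciferase catalysis; % of control where 0% means no effect; nearly all actives have a fitted effect of over 55% in size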
FLuc inh-2 = blocks firefly luciferase enzymatic activity | shares compounds with FLuc inh-1 | purified FLuc-C-HiBiT enzyme, luciferin luminescence | Potency, µM (titrated, usually from 32.7 µM), inactives show at the top dose activity change, negative = inhibition, most hits filed as inhibitors | 42% of 1,300 active; also: % is scaled to controls: 0 for no effect and ±100 for the full control effect; nearly all actives have a fitted effect of over 70% in size
* = called active by the depositor; i = inactive; ? = inconclusive; . = not tested or not shown; [ ] = another dose, or the depositor's remark. Unless noted, calls follow the shape of the dose curve; as a rule, active = well fitted curve in the direction sought with a large enough effect; inconclusive = small, poorly fitted or top-dose-only effect, or another doubt; inactive = no such curve, though single readings can be large; an effect the other way counts as inactive or inconclusive. Potency is read from the fitted curve at half-maximal effect.

SMILES	NPR1 antag	FLuc inh-1	3T3 cytotox	HEK cytotox	FLuc SDR -ATP	FLuc SDR ATP	FLuc inh-2
Cc1ccc(/C=C/C(=O)N2CCC(c3nc4ccccc4o3)CC2)cc1	.	.	.	.	12%	?	?
Cc1ccc(NC(=O)c2ccc(CN3C(=O)NC4(CCOCC4)C3=O)cc2)cc1C	?	10µM*	-15%	?	?	14%	?
O=C(CCCS(=O)(=O)c1ccc(Cl)cc1)Nc1ccc(O)c(-c2nc3ccccc3s2)c1	.	.	.	.	17%	10%	0%
O=C(NCc1ccc(F)cc1)c1cc2n(n1)CC(c1ccc3c(c1)OCO3)OC2 (stereo unspecified)	0%	i	?	?	.	.	.
Cc1ccc2nc(-c3ccc(NC(=O)C(F)(F)F)cc3)sc2c1	.	.	.	.	28%	?	0.79µM*
CN(C)c1ccc(C(=O)N2CCCC(COc3ccccc3C(=O)N3CCCCC3)C2)cc1 (stereo unspecified)	-2%	i	-18%	?	.	.	.
Cc1[nH]nc2c1C(c1ccc(Cl)cc1)C(C#N)=C(N)O2 (stereo unspecified)	-5%	i	-22%	?	11%	8%	-9%
Cc1ccc(-c2nc3ccccc3s2)cc1NC(=O)COc1ccccc1	.	.	.	.	13%	8%	-9%
CNC(=O)CCn1ncc2cc(OCc3ccccc3-c3cccc(NC(C)=O)c3)ccc21	-19%	8.9µM*	?	?	27%	?	3.1µM*
Cc1ccc2nc([C@H]3CCN(C(C)C)C3)[nH]c2c1	28µM*	7.9µM*	-25%[174 µM]	?	17%[65.7 µM]	16%[65.7 µM]	?
Cc1c(C(=O)Nc2cccc(-c3nc4ccccc4s3)c2)oc2ccc(F)cc12	.	.	.	.	12%	8%	-14%
NCc1cccc(-c2ccc(O)cc2)c1	.	.	-21%[138 µM]	-16%[172 µM]	.	.	.
c1ccc(-c2noc(-c3cncnc3Nc3ccc4c(c3)OCO4)n2)cc1	1%	i	-15%	-14%	.	.	.
CNC(=O)[C@H]1CN(C(=O)c2cc(C)oc2C)[C@]2(C)C(=O)N(CC3CC3)c3ccccc3[C@H]12	.	.	?	-8%[57.5 µM]	.	.	.
CN1[C@H](C(=O)O)C[C@H](C(=O)NCCCO)[C@@H]1c1ccccc1F	7%	i	-4%	0%	.	.	.
Cc1ccc(CNC(=O)CN2CCCc3nc(C4CC4)ncc3C2=O)cc1	.	.	-25%	-11%	.	.	.
COCCc1ccc(OCc2ccccc2-c2cc(C)n[nH]c2=O)cc1	-2%	i	i	2%	.	.	.
CCCCOc1ccc(C(=O)Nc2ccc(-c3nc4ccccc4s3)cc2C)cc1	.	.	.	.	18%	10%	0%
CN1CCCN(C(=O)Nc2ccc3c(c2)OCCO3)c2ccccc21	-16%	11µM*	?	-18%	26%	?	?
CC(C)n1cnnc1CC1CCN(C(=O)Nc2ccc3c(c2)OCCO3)CC1	-15%	7.9µM*	3%	i	26%	?	9.9µM*
COc1cccc(C(=O)N2CCC(C(=O)N3CCC(N4Cc5cccn5C4=O)CC3)CC2)c1	.	.	?	-27%	.	.	.
CN(C)CCNC(=O)c1cccc2c1CCN2C(=O)Nc1ccccc1	?	3.5µM*	-4%	?	17%	1.1µM*	0.7µM*
COc1ccc(C(=O)N2CCN(C(=O)c3nc4cccnc4n(-c4ccccc4OC)c3=O)CC2)cc1	.	.	-2%	2%	.	.	.
CC(C)CCN1CC2(Cc3ccccc3C(=O)N2)C1	.	.	-12%[138 µM]	-8%[172 µM]	.	.	.
COc1ccc(NC(=O)/C(C#N)=C/c2ccc(C)o2)cc1	.	.	.	.	22%	17%	?
SMILES	NPR1 antag	FLuc inh-1	3T3 cytotox	HEK cytotox	FLuc SDR -ATP	FLuc SDR ATP	FLuc inh-2
C=CCOc1cccc(-c2nc(C(=O)Nc3ccccc3)cs2)c1	1%	?	?	?	.	.	.
CCOc1cccc2c1OC[C@@H]1CN(C)C(=O)CCN(C(C)=O)[C@H]21	.	.	?	-23%	.	.	.
COc1cccc2cc(C(=O)Nc3ccc(CC(=O)O)cc3)c(=O)oc12	.	.	.	.	2.5µM*	1.8µM*	3.1µM*
O=C(NC1CCCc2c1[nH]c1ccccc21)c1cn(C2CC2)c(=O)c2ccccc12 (stereo unspecified)	-10%	i	?	?	.	.	.
CNC(=O)c1cccc(-c2cnc(NC(=O)c3ccncc3)c3c2CCO3)c1	-15%[70.6 µM]	13µM*	?	-15%[172 µM]	23%[49.3 µM]	?	?
Cn1c(C(=O)NC(C)(C)C)cc2c1CCN(Cc1ccc(F)cc1)C2	1%	?	-8%	?	.	.	.
Cc1ccc(-c2cc3c(=O)n(CCNC(=O)Cc4cccc(F)c4)ccn3n2)c(C)c1	-27%	3.5µM*	?	?	?	?	5.6µM*
O=C(c1ccc(C(F)(F)F)cc1)N1CCCC(C(=O)N2CCC(c3nc4ncccc4[nH]3)C2)C1 (stereo unspecified)	.	.	-20%	-19%	.	.	.
COc1cccc(-c2ccc(-c3nc(C4CCOC4)no3)o2)c1 (stereo unspecified)	-20%	4.5µM*	?	?	21%	15%	?
CNC(=O)c1cc(C2CC2)nc2c1c(C1CCCN(C(=O)c3ccccc3Cl)C1)nn2C (stereo unspecified)	.	.	-9%	-11%	.	.	.
Nc1nn(-c2ccccc2)nc1C(=O)OCc1ccccc1	.	.	.	.	13%	10%	-13%
CCn1ccnc1C1CCN(c2nc3ccccc3s2)CC1	?	3.2µM*	-1%	?	22%	16%	?
CCn1nccc1C(=O)N1CCC(C(=O)N2CCCCCCNC(=O)CC2)CC1	-2%	i	-1%	i	.	.	.
COc1ccc(C(=O)N2CCCC(c3nc(-c4cccnc4)no3)CCNC(=O)CC2)c(OC)n1 (stereo unspecified)	9%	i	i	-1%	.	.	.
COCCNC(=O)C1CCN(C(=O)c2nnn3c2COC(c2ccc(C)cc2)C3)CC1 (stereo unspecified)	-2%	5.6µM*	i	9%	12%	?	?
O=C(Nc1ccc2c(c1)OCCO2)N1CCCC(c2nc(C3CCOCC3)no2)C1 (stereo unspecified)	1%	13µM*	-7%	-5%	23%	21%	?
Cc1nnc2ccc(N3CCN(S(C)(=O)=O)CC3)nn12	.	.	-12%[138 µM]	4%[172 µM]	.	.	.
Cc1ccccc1NC(=O)c1cnc2c(c1)N(C(=O)Cc1cn(C)c3ccccc13)CCC2	-15%[70.6 µM]	i	?	?	.	.	.
